Experimental findings from PubChem BioAssay (NCATS) are described below.

Activity calls are given as the source filed them. The call rests on the fitted dose curve; in most records, active means well fitted curve in the direction sought with a large enough effect; inactive means no such curve, though single readings can be large or run the other way.

For this assay, the target named is Alpha-galactosidase (Coffea arabica) (UniProt Q42656). Description: Counterscreen for Glucocerebrosidase Inhibitors: qHTS Assay for Coffee Bean alpha-Galactosidase at pH 5.9 (AID 998). The settings on record: coffee bean alpha-galactosidase enzyme assay; series mostly up to 76.9 µM. In short, it runs like this: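 Green coffee bean enzyme (2 nM) with 4-methylumbelliferyl alpha-D-galactopyranoside (80 uM) in 50 mM citric acid, 0.005% Tween-20, pH 5.9, 20 min at room temperature; compounds 0.7 nM–77 uM. Stopped at pH 10, fluorescence Ex365/Em440; Hill-fit AC50.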
Alpha-galactosidase (Coffea arabica), sequence (Q42656 whole entry, looked up): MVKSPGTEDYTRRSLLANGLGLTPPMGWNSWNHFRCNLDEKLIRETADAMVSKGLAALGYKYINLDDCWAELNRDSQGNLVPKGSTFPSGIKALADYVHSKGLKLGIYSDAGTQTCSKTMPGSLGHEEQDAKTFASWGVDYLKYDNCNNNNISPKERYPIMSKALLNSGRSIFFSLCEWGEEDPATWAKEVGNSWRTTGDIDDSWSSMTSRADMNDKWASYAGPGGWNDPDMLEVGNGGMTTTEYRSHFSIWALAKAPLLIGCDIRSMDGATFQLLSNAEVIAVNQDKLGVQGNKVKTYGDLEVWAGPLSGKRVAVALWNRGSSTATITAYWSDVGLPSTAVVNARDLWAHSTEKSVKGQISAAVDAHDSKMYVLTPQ
On the technique in general: The purpose of a counterscreen is to sort out artefacts and off-target activity.
Regarding `Cn1cc(C(F)(F)F)nc1-c1ccc(OC[C@@H](O)CNCCOc2ccc(O)c(C(N)=O)c2)cc1`, the result was inactive.

Regarding `c1ccc2c(c1)CCC[C@H]2C1=NCCN1`, the call was inactive.

Take `C[C@]12CC3CC(N)(C1)C[C@@](C)(C3)C2`: the result was inactive. As for `C[C@@](N)(Cc1ccc(O)cc1)C(=O)O`, the entry is “inactive”.

`C[C@@H]1C[C@@H]2[C@H]3CCC4=CC(=O)C=C[C@]4(C)[C@]3(F)[C@@H](O)C[C@@]2(C)[C@@]1(O)C(=O)CO`: the compound was classed as inactive.

Consider `C[C@@H]1CNCCN1S(=O)(=O)c1cccc2cnccc12`, for which the outcome was inactive. Under `O=C(O)[C@H]1CCCNC1` stands “inactive”; under `CC1=C(C(=O)O)N2C(=O)[C@@H](NC(=O)[C@@H](N)C3=CCC=CC3)[C@@H]2SC1`, “inactive”. As for `COc1cc2c(cc1C(F)(F)F)N(C(=O)Nc1cc(F)cc(-c3cccnc3)c1)CC2`, the entry is “inactive”; as for `C#C[C@H](N)CCC(=O)O`, “inactive”; as for `N[C@H](Cc1cccc(-c2ccccc2CP(=O)(O)O)c1)C(=O)O`, “inactive”. As for `NC(N)=N[C@H](CCC(=O)O)C(=O)O`, the entry is “inactive”; as for `OC[C@H]1O[C@@H](n2cnc3c(NCCc4ccccc4)ncnc32)[C@H](O)[C@H]1O`, “inactive”. Consider `CCCCCCCCCCCCCCCCCCNC(=O)OC[C@@H](COP(=O)([O-])OCC[n+]1ccsc1)OC`, for which the compound was called inactive. Under `CCCCC/C=C\C[C@H](O)/C=C\c1cccc(C[C@H](O)CCCCO)n1` stands “inactive”. Under `C=CCN1CCc2cc(O)c(O)cc2[C@H](c2ccccc2)C1` stands “inactive”; under `C[C@@H](CCc1ccc(O)cc1)NCCc1ccc(O)c(O)c1`, “inactive”. Regarding `CCn1ccnc1C[C@@H]1COc2ccccc2O1`, the compound was called inactive.
